# This is part of a sample that, as a whole, favours compounds with a hit. Of some 83,000 tested, about 20% had one in any assay.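 Note: values are percent growth. 100 is the growth of untreated cells, values between 100 and 0 indicate rising inhibition; between -100 and 0 indicates cell death.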 Values without a mark were called inactive. Active and inactive are the calls of the source. Rule for the calls: active = growth percent below 10; inactive = the rest.
# Columns and labels:
# Assay in all cases: NCI-60 one-dose screen, 48 h (100 = growth as untreated, 0 = no growth, -100 = all killed)
# Details in all cases: 10 µM
# [1] = test system: SR leukemia
# [2] = test system: RPMI-8226 leukemia
# [3] = test system: OVCAR-8 ovarian
# [4] = test system: OVCAR-5 ovarian
# [5] = test system: OVCAR-4 ovarian
# [6] = test system: SK-OV-3 ovarian
# [7] = test system: OVCAR-3 ovarian
# [8] = test system: HS 578T breast
# [9] = test system: NCI/ADR-RES ovarian
# [10] = test system: IGROV1 ovarian
Compound,growth [1],growth [2],growth [3],growth [4],growth [5],growth [6],growth [7],growth [8],growth [9],growth [10]
CC(=O)Nc1ccc(S(=O)(=O)N/N=C(\C)c2ccc(C)cc2C)cc1,113%,104%,98.5%,98.4%,102%,98.5%,111%,134%,112%,
Cc1cc(C)nc(NS(=O)(=O)c2ccc(Nc3nc4nc(NCc5ccccc5)nc(-c5ccc(O)cc5)c4c(=O)[nH]3)cc2)n1,26.5%,18.1%,49.5%,45.2%,18.3%,35.2%,,35.6%,20.3%,
CC(C1=C(CN(C(=O)Cc2cn(-c3ccccc3)nc2-c2ccc(Cl)cc2)C(C)C)Cc2ccccc21)c1ccccn1 (stereo not given),37.4%,36.5%,81.7%,85%,54.8%,65.4%,,80.7%,61.1%,
CC(C)N(CCOc1cccc(-c2nc3sccn3c2-c2ccnc(S(C)(=O)=O)n2)c1)C(C)C,64.3%,37.7%,79.2%,115%,64.5%,85.7%,,95.8%,89.5%,94.7%
Cc1cc(=O)n2nnc3cc(Cl)c(Cl)cc3n12,70.5%,97.4%,106%,107%,92.1%,85.2%,77.8%,122%,101%,
CC(=O)C1N=NCC1c1ccccc1 (stereo not given),111%,110%,111%,98.9%,106%,103%,110%,90%,104%,
COc1cc2c(cc1OC)C(C(CCCCCC(CCC(C)C)C1NCCc3cc(OC)c(OC)cc31)CCC(C)C)NCC2 (stereo not given),12.1%,-57.1% (active),-89.3% (active),-100% (active),-100% (active),-99.5% (active),-99.9% (active),-41% (active),-95.9% (active),
Nc1nccc(OCCO)n1,95.9%,108%,109%,101%,109%,102%,,107%,103%,107%
COc1cc(-c2ccc(N=Nc3ccc4c(S(=O)(=O)O)ccc(N)c4c3O)c(OC)c2)ccc1N=Nc1ccc2c(S(=O)(=O)O)ccc(N)c2c1O,146%,115%,99.6%,111%,98.4%,91.4%,109%,124%,109%,
C#CC(C)(O)[C@@H]1C[C@H](CC(=O)O)C1(C)C (stereo not given in full),88.9%,109%,112%,102%,117%,116%,119%,105%,111%,
O=C(Nc1cccc2c1CCCC2)c1cc2ccccc2cc1O,18%,8.51% (active),55.9%,103%,56.8%,37%,,47.5%,11.7%,32.1%
CCN(CC)CCCC(C)N=C(C1=C(C(=NC(C)CCCN(CC)CC)c2cccc(OC)c2)C(=O)NC1=O)c1cccc(OC)c1 (stereo not given),2.6% (active),-30.6% (active),-11.3% (active),-3.07% (active),-23.5% (active),9.81% (active),-17.7% (active),16.4%,4.23% (active),
NC(=O)c1cccc(-n2ccc3cc(NC(=O)Nc4ccc(Cl)c(C(F)(F)F)c4)ccc32)n1,91.1%,70.5%,72.1%,93.1%,77.6%,94.8%,,46.5%,82%,74.5%
COC(=O)c1cc2oc(/C=C3/SC(=S)N(N)C3=O)cc2n1Cc1ccccc1,20.8%,-4.46% (active),31.1%,72.6%,51%,98.2%,55%,-27.4% (active),52.5%,
CN(C)CCCOc1ccc(NC2=C(Cl)C(=O)C(Nc3ccc(OCCCN(C)C)cc3)=C(Cl)C2=O)cc1,-1.57% (active),-44.1% (active),-68.3% (active),-60.6% (active),-98.9% (active),24.4%,,-0.291% (active),8.96% (active),-68.2% (active)
CCOC(=O)Cn1c(=O)c2sc3ncccc3c2n2nnc(-c3ccccc3)c12,93.5%,94.7%,102%,105%,101%,94%,120%,112%,105%,
Cc1c(Cl)cccc1NC(=O)CCCl,84.1%,90.6%,94.2%,106%,111%,104%,,104%,105%,104%
CNC(=O)c1cc(Oc2ccc3c(c2)sc2nc(-c4ccc(N)cc4)cn23)ccn1,28.3%,40.5%,10.9%,64.2%,59.7%,21.2%,,54.9%,11.2%,31.6%
COc1ccc(/C=C2\CCCC3=C2NC(N)=NC3c2ccc(OC)c(OC)c2)cc1OC (stereo not given),28.1%,15.2%,10.6%,74.4%,53.4%,44.1%,,87.9%,25.1%,57.1%
COc1ccc(C2CC(c3cccs3)=NN2c2ccc(S(N)(=O)=O)cc2)cc1 (stereo not given),83%,61.2%,84.4%,95.4%,107%,88.5%,,97.4%,77.4%,
O[C@@H]1CO[C@H]2[C@@H]1OC[C@@H]2O,112%,112%,102%,92.6%,121%,115%,120%,,104%,
CC(C)(O)CCl,111%,113%,102%,108%,129%,119%,114%,96%,108%,
COc1ccc(C(=O)COc2cccc(/C=C3\Cc4ccccc4C3=O)c2)cc1,56.7%,57.9%,91.7%,88.5%,76.8%,95.8%,97.2%,86.9%,74.4%,
CC(C)(C)c1ccc(S(=O)(=O)N[C@H]2CC[C@H]3[C@@H]4CCc5cc(OS(=O)(=O)O)ccc5[C@H]4CC[C@]23C)cc1,20.7%,34.1%,52.1%,87.3%,53.4%,82.1%,,66.5%,47.3%,41.4%
CC(=O)N[C@H](C(=O)N[C@@H](CCCNC(=N)N)C(=O)N[C@@H](CCCCN)C(=O)N[C@@H](CCCNC(=N)N)C(=O)N[C@]1(C)CCC/C=C\CCC[C@@](C)(C(=O)N[C@@H](CC(C)C)C(=O)N[C@@H](CC(C)C)C(=O)N[C@@H](CCC(N)=O)C(=O)N[C@@H](CCC(=O)O)C(=O)N[C@@H](CCCNC(=N)N)C(=O)N[C@@H](CCC(=O)O)C(=O)N[C@@H](CC(C)C)C(=O)N[C@H](C(=O)N[C@@H](CCC(=O)O)C(N)=O)C(C)C)NC(=O)[C@H](CCCNC(=N)N)NC(=O)[C@H](CC(C)C)NC1=O)C(C)C,104%,104%,104%,111%,107%,108%,,119%,109%,110%
O=C1c2c(c(=O)[nH]c3ccccc23)CCN1Cc1ccccc1,115%,91.9%,96.4%,92.9%,155%,98.1%,121%,119%,98.6%,

# — PubChem BioAssay (NCI)
